Assay outcomes as filed in PubChem BioAssay.
A selection: hits, their analogues and other compounds. The true share with any hit is near 2.3%.
CHRM1 agonist: agonists of human M1 muscarinic receptor; P11229; CHO-K1 hM1, Fluo-8 calcium fluorescence, agonist mode; 0% DMSO, 100% acetylcholine EC100; 360,000 tested, 0.33% active; activation, % at 3 µM;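 active = activation above the run's mean compound activation plus 3 SD, cut at about 16% in these data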;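 also: peak over basal fluorescence ratio within a 140 s kinetic read after compound addition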
Target sequence (P11229 whole entry, looked up): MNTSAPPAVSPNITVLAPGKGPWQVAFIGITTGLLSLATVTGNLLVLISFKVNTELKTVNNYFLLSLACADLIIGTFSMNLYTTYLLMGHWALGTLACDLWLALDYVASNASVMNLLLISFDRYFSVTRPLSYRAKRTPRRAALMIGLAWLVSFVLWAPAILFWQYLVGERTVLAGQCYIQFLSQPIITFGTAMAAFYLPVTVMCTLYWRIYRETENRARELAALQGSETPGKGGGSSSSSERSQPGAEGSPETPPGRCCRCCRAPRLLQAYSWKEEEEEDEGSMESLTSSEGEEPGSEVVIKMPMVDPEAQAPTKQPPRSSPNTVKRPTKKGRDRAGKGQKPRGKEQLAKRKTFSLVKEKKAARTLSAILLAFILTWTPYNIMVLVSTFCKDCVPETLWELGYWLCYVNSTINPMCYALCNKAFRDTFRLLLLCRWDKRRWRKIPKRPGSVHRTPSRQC
M1 ag parental: counter-screen for M1 agonists: effect in parental CHO-K1 cells; activation, % at 3 µM; 360,000 tested, 0.48% active; Fluo-8 calcium fluorescence; scaled to maximal ATP response, vehicle zero; in the data active = activation above about 15%;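 also: untransfected CHO-K1 host cells lacking M1 receptor as counterscreen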
M1 PAM parental: counter-screen for M1 PAMs: effect in parental CHO-K1 cells; ATP EC20, Fluo-8 calcium fluorescence; 0% at ATP EC20, 100% at ATP max; activation, % at 3 µM; 360,000 tested, 0.02% active; AID 602247;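 active = activation above the run cutoff, the mean activation of all test compounds plus 3 SD, cut at about 40% in these data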;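 also: peak over basal fluorescence ratio in a 140 s read after ATP addition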
M1 antag: blocks human M1 muscarinic receptor; CHO-K1 hM1, Fluo-8 calcium fluorescence, ACh EC80 antagonist; inhibition, % at 3 µM; 360,000 tested, 1.3% active; AID 588852; P11229;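 active = percent inhibition above its own plate's cutoff, namely the mean of that plate's compound wells plus 3 SD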;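 also: peak over basal fluorescence ratio during 140 s after agonist addition; 0% = ACh EC80 plus DMSO and 100% = DMSO alone without agonist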
M1 PAM: human CHRM1 positive allosteric modulation; activation, % at 3 µM; 360,000 tested, 0.088% active; AID 588819; CHO-K1 hM1, Fluo-8 calcium fluorescence, ACh EC20; 0% = ACh EC20, 100% = maximal ACh; P11229; in the data active = activation above about 19%, passing the limit was not always enough
CHO-K1 Ca antag: nonselective inhibitor or artifact in parental CHO-K1 cells; AID 602250; ATP-induced calcium, Fluo-8 fluorescence; inhibition, % at 3 µM; 360,000 tested, 0.6% active;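 active = inhibition above a per-plate cutoff, the plate's mean sample inhibition plus 3 SD, cut at about 24% in these data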;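 also: 0% = DMSO plus EC80 ATP and 100% = DMSO alone without ATP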
An asterisk follows results filed as active; nt = no result shown.

SMILES	CHRM1 agonist	M1 ag parental	M1 PAM parental	M1 antag	M1 PAM	CHO-K1 Ca antag
CC(=O)N1c2ccccc2Sc2ccc3ccccc3c21	-7	1	21	-7	2	-6
OC(CNC1Cc2ccccc2C1)c1ccccc1 (stereo unspecified)	16*	2	3	-3	3	-18
CC(=O)CC(c1ccccc1)S(=O)(=O)c1ccc(C)cc1 (stereo unspecified)	-2	0	-6	27*	-4	9
Cc1cc(Cl)c(OCCOCCN2CCC(C)CC2)c(Br)c1	-10	0	-13	55*	-24	14
CCN(CC)C(=O)N1CCN(S(=O)(=O)c2ccccc2)CC1	-1	1	16	-26	28*	-17
COCCSc1ccccc1C(=O)Nc1ccc(Cl)cn1	-6	1	21	-11	12	-9
O=C(Nc1ccc(Br)c(C(F)(F)F)c1)c1ccccc1	-8	7	14	8	-19	3
COCOc1ccc(/C=C/C(=O)c2c(O)cc(OCOC)cc2OCOC)cc1	-4	1	19	-10	6	-8
CC(=O)c1cccc(OCc2cc(C(=O)N3CCSCC3)no2)c1	-2	11	-2	-7	6	0
Cc1cc(NC(=O)CCCn2nc([N+](=O)[O-])c(Br)c2C)no1	-4	3	3	6	-1	8
Cc1c(C(=O)OCC(=O)NCCN2C(=O)CSC2=O)cccc1[N+](=O)[O-]	-3	0	-19	29	-11	30*
O=C(NC(=S)N1CCN(c2ccccc2)CC1)c1ccc(S(=O)(=O)N2CCOCC2)cc1	-4	0	14	-15	7	-20
COc1ccc(-c2nc(C#N)c(N3CCN(c4ccccc4)CC3)o2)cc1	-1	0	-10	29*	-15	9
O=S(=O)(O)c1cc(O)ccc1O	35*	1	5	-24	-9	0
CC(=O)N1CCN(CC(=O)Nc2cccc(S(=O)(=O)N3CCCCC3)c2)CC1	-4	1	-10	-21	11	-5
CCCCn1c(N)c(N(CC(C)C)C(=O)CCCc2cccs2)c(=O)[nH]c1=O	3	-1	-19	10	6	26*
COc1ccc(CN2CCCC(C(=O)c3ccc(Cl)cc3)C2)cc1Cn1cccn1 (stereo unspecified)	-8	5	-10	58*	-26	-5
Cc1cc(NC(=O)COC(=O)CNC(=O)c2cccs2)c([N+](=O)[O-])cc1C	2	1	-2	-12	7	3
COc1cc(C)ccc1OCc1cc(C(=O)NC(c2ccccn2)C(F)(F)F)no1 (stereo unspecified)	-1	0	-12	-10	8	35*
O=C(NC1CCCCCC1)c1cccc(N2CCCC2=O)c1	-3	0	-6	6	-13	32*
CCC(C)N1CCN(C(=O)C2CCN(S(=O)(=O)c3c(C)noc3/C=C/c3ccco3)CC2)CC1 (stereo unspecified)	-6	-1	-18	80*	-24	10
CSc1ncccc1C(=O)OCC(=O)NC1CCS(=O)(=O)C1 (stereo unspecified)	-1	16*	-1	0	0	9
Cc1nnc(C)c2c(C)n(Cc3ccc4c(c3)OCO4)c(C)c12	-6	0	-8	14	-12	24*
C=CCn1c(C(C)C)nc2ccccc21	-2	18*	5	2	2	5
CN(C)CCNC(=O)c1cccc(-c2cnc3c(NC=O)cc(/C=C/c4ccccc4)cn23)c1	-9	0	5	-11	4	-5
SMILES	CHRM1 agonist	M1 ag parental	M1 PAM parental	M1 antag	M1 PAM	CHO-K1 Ca antag
CC(C)OCCCNc1ncnc2c1[nH]c1ccccc12	2	16*	-11	39*	-29	-14
O=C(N/N=C/c1ccc(OC2CSC2)cc1)c1ccccc1	32*	9	18	0	-1	-5
O=S(=O)(c1cnccc1N1CCN(CCO)CC1)N1CCCC1	-8	0	-12	-16	6	6
CC(Sc1nnc(CN2CCCC2)n1Cc1ccccc1)C(=O)Nc1ccc(F)cc1Cl (stereo unspecified)	-5	-1	-19	-3	-2	24*
CCOC(=O)C1CCN(c2ccccc2CN2CCN(c3ccccc3OCC)CC2)CC1	-7	5	-8	48*	-23	20
COc1ccc(OCC(=O)N/N=C2\CCCc3ccccc32)cc1	-5	4	-15	11	-8	25*
Cc1ccc2c(c1C)OC(=O)CC2c1ccccc1 (stereo unspecified)	-7	1	16	-7	-1	-18
Cc1cc(/C=C2\SC(=S)NC2=O)c(C)n1-c1ccccc1	1	2	-24	-21	12	6
CC1CCC(NC(=O)C2c3ccccc3C(=O)N2Cc2cccs2)CC1 (stereo unspecified)	-4	1	22	-8	8	-4
CN1CCN(NC(=O)c2cc(-c3cccc(Cl)c3)nc3ccccc23)CC1	-3	2	20	-8	13	-10
CCc1ccc(Nc2cc(=O)n(C3CCCCC3)c(=O)[nH]2)cc1	20*	19*	3	12	-3	3
O=C(O)C(=Cc1cccc([N+](=O)[O-])c1)c1ccccc1	1	0	15	-2	-2	-17
CN(C)c1ccc(/C=C/C(=O)c2cccc(Br)c2)cc1	164*	53*	5	81*	-33	40*
Cc1nn(-c2ccccc2)c(C)c1C(=O)OCC(=O)N1c2ccccc2NC(=O)C1(C)C	0	4	8	33*	-9	19
O=S(=O)(c1ccc(N2CCN(c3ccc(F)cc3)CC2)cc1)N1CCCC1	-4	0	2	-8	7	-3
FC(F)Oc1ccc(NC(=S)NC2CCSc3ccccc32)cc1 (stereo unspecified)	0	15	-4	87*	-24	20
CCN1CCN(CCCNC(=O)C2CCN(c3nnc(-n4cccc4)s3)CC2)CC1	-5	0	-8	-15	7	-5
Clc1ccc(OCc2nnc(SCCN3CCCCC3)n2Cc2ccco2)cc1	-5	0	-9	99*	-21	18
C=CCNC(=O)N1CCc2[nH]c3ccc(F)cc3c2C1	24*	1	14	-11	-1	-6
